Source: PubChem (Sanford-Burnham Center for Chemical Genomics)
The entries come from a sample that favours hits as a whole.
VHR inh color: inhibitors of human VHR1 phosphatase (DUSP3) | P51452 | recombinant VHR phosphatase, colorimetric substrate read-out | inhibition, % at 20 µM | 50,000 compounds, 0.7% hits | AID 1992; in the data active = inhibition above about 60%
Target sequence (P51452 whole entry, looked up): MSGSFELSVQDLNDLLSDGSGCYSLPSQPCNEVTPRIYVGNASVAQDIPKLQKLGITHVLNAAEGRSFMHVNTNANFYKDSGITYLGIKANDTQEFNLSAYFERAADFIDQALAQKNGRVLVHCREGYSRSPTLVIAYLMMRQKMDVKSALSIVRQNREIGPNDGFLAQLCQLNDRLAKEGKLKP
A number is an active result; – = inactive.

SMILES | VHR inh color
Cc1ccc(N2C(=O)/C(=C\c3ccc(-c4ccc(Cl)c(C(=O)O)c4)o3)C(=O)NC2=S)cc1 | –
O=C1C(=Cc2ccc(I)o2)C(=O)c2ccccc21 | –
C(=N\n1cnnc1)/c1cccc(OCCOc2ccc(C3CCCCC3)cc2)c1 | 104
COC(=O)C1=CNC=C(C(=O)OC)C1c1ccc(OC)c(OC)c1OC | –
Cc1ccc(C)c(NC(=O)C2C3C4CCC(C4)C23)c1 (stereo unspecified) | –
COc1cccc(OCCOc2ccc(/C=N/n3cnnc3)cc2)c1 | 110
Cc1cccc(NC(=O)C2C(c3ccccc3)=C2c2ccccc2)c1C | –
Cc1ccc(NC(=O)c2cc3ccccc3cc2O)c(C)c1 | –
CC(C)CNC(=O)CCCOc1ccc(Cl)cc1Cl | –
O=C1NC(=S)N(c2ccccc2)C(=O)/C1=C/c1ccco1 | 67
O=C(Nc1c(-c2cccs2)nc2ccccn12)c1ccc(Cl)cc1 | –
C=CCN1C(=O)/C(=C\c2ccc(-c3ccc([N+](=O)[O-])cc3Br)o2)C(=O)NC1=S | –
N#CC1=C(SCc2ccccc2)NC(=O)C(C#N)C12CCCCC2 (stereo unspecified) | –
COc1ccc(S(=O)(=O)N2CCN(C(=O)c3cccc(F)c3)CC2)cc1 | –
Fc1ccc(OCCOc2ncnc3ccccc23)cc1 | –
CCc1ccc(N2C(=O)NC(=O)/C(=C/C=C/c3ccco3)C2=O)cc1 | –
Cc1nc(NC(=O)c2ccccc2)sc1-c1csc(Nc2ccc(O)cc2)n1 | 71
COC(=O)c1ccccc1NC(=O)COc1ccc2ccccc2c1 | –
COc1ccc(C(=O)N/C(=C\c2ccc(-c3cccc([N+](=O)[O-])c3)o2)C(=O)NCCc2ccccc2)cc1 | –
O=C1NC(=S)N(c2ccccc2)C(=O)/C1=C/c1ccc(O)c(Cl)c1 | –
COc1ccc(/C=C/C(=O)NCc2ccc(C)cc2)cc1OC | –
O=C1c2ccccc2C(=O)N1C1C(=O)N(c2ccc(Br)cc2)C1c1ccccc1 (stereo unspecified) | –
COC(=O)C1=C(C)N(C)C(C)=C(C(=O)OC)C1c1ccc(OC)c(OC)c1 | –
O=C(Oc1ccc(-n2cnnn2)cc1)N1CCOCC1 | 113
C=CCN1C(=O)/C(=C\c2ccc(-c3ccc(OC)cc3[N+](=O)[O-])o2)C(=O)NC1=S | –
SMILES | VHR inh color
Cc1ccc(S(=O)(=O)Nc2cc(Sc3nc4ccccc4[nH]3)c(O)c3ccccc23)cc1 | –
COc1ccc(-c2nc(-c3ccc(NC(C)=O)cc3)[nH]c2-c2ccc(OC)cc2)cc1 | –
C=CCN1C(=O)/C(=C\c2ccc(-c3ccccc3[N+](=O)[O-])o2)C(=O)NC1=S | 88
O=C1c2cccc3cccc(c23)C(=O)N1CCN1CCN(S(=O)(=O)c2ccc(Cl)cc2)CC1 | –
N#CC1=C(N)Oc2cc(O)ccc2C1C1CC=CCC1 (stereo unspecified) | –
Cc1ccc(N(CC(=O)NC2CCCC2)S(=O)(=O)c2ccc(F)cc2)cc1 | –
Cc1ccc(C(=O)Nc2cccc(Br)c2)cc1[N+](=O)[O-] | –
O=C1NC(=S)N(c2ccccc2F)C(=O)C1=Cc1ccco1 | 87
C=CCN1C(=O)/C(=C\c2ccc(-c3ccc([N+](=O)[O-])cc3Cl)o2)C(=O)NC1=S | –
CN(C)c1ccc(/C=C2\SC(N3CCN(C(c4ccccc4)c4ccccc4)CC3)=NC2=O)cc1 | –
c1ccc(Nc2nc(-c3ccncc3)cs2)cc1 | –
COc1cc(C2CC(=O)Nc3c2ccc2ccccc32)cc(Br)c1OC (stereo unspecified) | 103
CC(=O)N1c2ccc3ccccc3c2C2C=CCC2C1c1ccc(Br)cc1 (stereo unspecified) | –
O=C1NC(=S)N(c2ccc(Cl)cc2)C(=O)/C1=C\c1ccc(-c2cccc(C(=O)O)c2)o1 | –
O=C1NC(=S)N(c2ccccc2)C(=O)/C1=C/c1ccc(-c2ccc(Cl)c(C(=O)O)c2)o1 | –
O=C(O)c1c(Br)c(Br)c(Br)c(Br)c1C(=O)N1CCCC1 | –
COc1ccc(CCN2C(=O)/C(=C/C=C/c3ccccc3)SC2=S)cc1OC | –
C#CCOc1ccc(/C=C2\C(=O)NC(=O)N(c3ccc(OCC)cc3)C2=O)cc1Br | –
O=C1NC(=S)N(c2ccc(F)cc2)C(=O)/C1=C/c1ccc(-c2cccc(C(=O)O)c2)o1 | 86
O=C1NC(=O)N(c2ccc(Cl)cc2)C(=O)/C1=C/c1ccccc1 | –
COc1ccc(C(=O)Nc2cccc(C(=O)Nc3cccc(O)c3)c2)cc1 | –
O=[N+]([O-])c1ccc2nc3c([nH]c4ccccc43)c(Cl)c2c1 | –
COc1ccc([N+](=O)[O-])cc1-c1ccc(/C=C2\C(=O)NC(=O)N(c3cc(C)cc(C)c3)C2=O)o1 | –
CCCc1c(C)[nH]c2c(OC)cccc2c1=O | –
COc1cc(C2C(C#N)=C(N)SC(N)=C2C#N)ccc1O | –
SMILES | VHR inh color
O=[N+]([O-])c1cccc(C2Nc3ccc(Cl)cc3C3C=CCC32)c1 (stereo unspecified) | –
Cc1ccc(OCCCCNC(=O)C(O)(c2ccc(F)cc2)c2ccc(F)cc2)cc1 | –
Cc1cc(/C=C2/SC(=O)NC2=O)c(C)n1-c1ccc(C(C)(C)C)cc1 | –
O=c1oc2ccc(O)c(-c3ccccc3Cl)c2s1 | –
Cc1c(Cl)ccc2c1NC(C(=O)O)C1CC=CC21 (stereo unspecified) | 84
Cc1ccc(-n2c(O)c(/C=C3\C=Nc4ccccc43)c(=O)[nH]c2=S)cc1 | 64
CCCSc1nnc2n(-c3ccc(OC)cc3)c(=O)c3c4c(sc3n12)CCCC4 | –
O=C(/C=C/c1ccc(Cl)cc1)Nc1cccc2ccccc12 | –
O=C1c2ccccc2C(=O)N1CSc1nc(-c2ccccc2)cc(-c2ccccc2)n1 | –
COc1ccc(Br)cc1/C=C/C(=O)Nc1ccc(NC(=O)c2ccco2)c(OC)c1 | –
CSc1ccc(C2CC(=O)Nc3c2cc(Br)c2ccccc32)cc1 (stereo unspecified) | –
COc1ccc2ccccc2c1C=Nc1ccccc1 | –
Cc1ccc(COc2ccc3c(c2)oc(=O)c2ccccc23)cc1 | –
c1ccc(Nc2nc(-c3ccccc3)[n+](-c3ccccc3)s2)cc1 | 97
O=c1[nH]c(=S)n(-c2ccc(Cl)c(Cl)c2)c(O)c1/C=C1/C=Nc2ccccc21 | –
N/C(Cc1cccc2ccccc12)=N\OC(=O)c1ccc(F)cc1 | –
Cc1ccc(C=C2C(=O)NC(=S)N(c3ccccc3F)C2=O)s1 | –
Oc1ccc2ccccc2c1C1NN=C(c2ccccc2)S1 (stereo unspecified) | –
CCOC(=O)Cn1nnc2ccccc21 | –
Cn1c(O)c(/C=C2/C=CC=N2)c(=O)n(-c2ccccc2)c1=S | 69
COc1cc(NC(=O)S(=O)(=O)c2ccccc2)ccc1NC(=O)c1ccco1 | –
COc1cccc(/C=C2/C(=O)NC(=O)N(c3cccc(C)c3)C2=O)c1O | 107
O=[N+]([O-])c1ccc2c(c1)C1C=CCC1C(c1ccc(Cl)cc1)N2 (stereo unspecified) | –
O=C(O)C1Nc2c(C(=O)N3CCCC3)cccc2C2C=CCC12 (stereo unspecified) | –
COC(=O)CN(c1ccc(OC)c(Cl)c1)S(=O)(=O)c1ccccc1 | –
COC(=O)CNC(=O)C1COc2ccccc2O1 (stereo unspecified) | –
O=C(Nc1sc2c(c1C(=O)Nc1ccccc1)CCCCC2)c1ccc([N+](=O)[O-])cc1 | –
COc1cc(/C=C2/C(=N)N3N=C(C(C)C)SC3=NC2=O)cc(Cl)c1OCCOc1ccccc1 | –
O=C(Nc1ccc(Br)cc1)C1C2C3CCC(C3)C12 (stereo unspecified) | –
